The assay relates to glycogen synthase kinase-3 (GSK3A per assay name; protocol says GSK3B). In words: compounds binding glycogen synthase kinase-3 – biochemical, small-molecule microarray, 635 nm fluorescence, GSK3A, primary screen (AID 1103). Further: the record names both GSK3A and GSK3B. Particulars: fluorescence 635 nm, higher = more signal.
In the case of `O=C1C=C[C@@H](O)[C@@H]2[C@@H]3C(=O)N(C4CCCCC4)C(=O)[C@@H]3CC[C@@H]12`, the composite z-score worked out at 0.708. The same measure for `C[C@@H]1CC[C@H]2C(=O)OC(Cc3ccccc3)CN2[C@H]1c1ccc(Br)cc1` (stereo partly specified): 0.255; for `O=C1[C@H]2[C@H]3[C@H](O)[C@H](O)CC(=NO[C@@H]4O[C@H](CO)[C@@H](O)[C@H](O)[C@H]4O)[C@H]3CC[C@H]2C(=O)N1c1ccc(F)cc1F`: -0.444. With `COc1ccc(COC(=O)NN=C2C[C@@H](O)[C@@H](O)[C@@H]3[C@@H]4C(=O)N([C@@H](C)c5ccccc5)C(=O)[C@@H]4CC[C@H]23)cc1` the figure was -0.721; with `CC(=O)OC[C@H]1O[C@H](CC=NO[C@H](C)c2cn([C@@H]3COC[C@H]3O)nn2)C=C[C@@H]1OC(C)=O`, 0.0915; with `COc1ccc(O[C@H]2C=C[C@@H](c3ccccc3)O[C@@H]2CO)cc1`, 0.207. With `CCOC(=O)[C@H](Cc1ccccc1)NC(=O)CCC1CC(OC(=O)NCCc2ccc(F)cc2)CC2(CCCC(COC(=O)NCCOc3ccccc3)O2)O1` (stereo partly specified) the figure was 1.28; with `O=C1C[C@@H](O)[C@@H](O)[C@@H]2[C@@H]3C(=O)N(C4CCCCC4)C(=O)[C@@H]3CC[C@@H]12`, 0.235; with `CC(CCN1CCCCc2nc(C)c(C)cc21)=NO[C@@H](C)c1cc(-c2c(C)cc(C)cc2C)no1`, -1.05. The compound `CCOC(=O)[C@H](CC(C)C)NC(=O)CCC1CC(OC(=O)NCc2ccc3c(c2)OCO3)CC2(CCCC(COC(=O)NCCOc3ccccc3)O2)O1` (stereo partly specified) registered a composite z-score of 0.994. With `C=CC[C@@H]1C=C[C@H](ON=C(C)CCN2CCCc3nc(C)c(C)cc32)[C@@H](CO)O1` the figure was 1.15. `O=C1CCCC=C1C(O)C1CCCCC1` (stereo unspecified): the composite z-score was -0.0973.

As to `CO[C@H]1COC(=O)CC=C[C@H](C)[C@H](OC)COC(=O)[C@@H](C)NC(=O)CC=C[C@@H]1C`, the composite z-score is 0.507. Compound `COC(=O)CC=C[C@@H](C)[C@@H](C=NOC[C@@H](C)[C@H](OCc1ccccc1)C(C)C)OC` yielded a composite z-score of 0.103. With `CC(C)CON=C1C[C@@H](O)[C@@H](O)[C@@H]2[C@@H]3C(=O)N(C(C)(C)C)C(=O)[C@@H]3CC[C@@H]12` the figure was 1.25; with `CC1(C)O[C@H]2OC([C@H](O)CON3C(=O)c4ccccc4C3=O)[C@H](O)[C@H]2O1` (stereo partly specified), 0.0618. The same measure for `CCOC(=O)CCN1C(=O)[C@H]2[C@H]3[C@H](O)[C@H](O)CC(=NNC(=O)OCC)[C@H]3CC[C@H]2C1=O`: -0.542; for `CCN(CC)CC(O)CN1CCCCc2nc(C)c(C)cc21` (stereo unspecified): 0.709.

Consider `CC(C)=NO[C@@H](C)c1cn([C@H](CO)Cc2ccccc2)nn1`, for which the composite z-score worked out at 0.523. With `O=C(NN=C1C[C@@H](O)[C@@H](O)[C@@H]2[C@@H]3C(=O)N(Cc4ccccc4)C(=O)[C@@H]3CC[C@H]12)OCc1ccccc1` the figure was 0.256; with `CCOC(=O)CCN1C(=O)[C@H]2[C@H]3[C@H](O)[C@H](O)CC(=NOCC=C(C)CCC=C(C)C)[C@H]3CC[C@H]2C1=O`, -0.709; with `CC(=O)OC[C@H]1O[C@@H](ON=C2[C@H]3CCn4c(=O)n(-c5ccccc5)c(=O)n4[C@H]3[C@H](O)[C@@H]3O[C@H]23)[C@H](OC(C)=O)[C@@H](OC(C)=O)[C@@H]1OC(C)=O`, 0.913. The same measure for `O=C1CCCC=C1C(O)COCc1ccccc1` (stereo unspecified): -1.62; for `C[C@H]1CC[C@@H](C(=O)O)N[C@@H]1c1cccc(N2CCCC2=O)c1`: 0.631.

Consider `COC(=O)[C@H](C)NC(=O)CCC1CC(OC(=O)NCc2ccc3c(c2)OCO3)CC2(CCCC(COC(=O)NCCCN3CCCC3=O)O2)O1` (stereo partly specified), for which the composite z-score is 1.28. With `CC(C)(C)N1C(=O)[C@H]2[C@@H]3C(=CC[C@H]2C1=O)C(=O)[C@H]1O[C@H]1[C@H]3O` the figure was 0.138; with `CCOC(=O)NN=C1C[C@@H](O)[C@@H](O)[C@@H]2[C@@H]3C(=O)N(C[C@@H]4CCCO4)C(=O)[C@@H]3CC[C@H]12`, 0.417. `CC(C)=CCCC(C)=CCON=C1C[C@@H](O)[C@@H](O)[C@@H]2[C@@H]3C(=O)N(Cc4ccc5c(c4)OCO5)C(=O)[C@@H]3CC[C@H]12` yielded a composite z-score of 0.327. The same measure for `CC(=O)OC[C@H]1O[C@H](CC=NOC(C)CN2CCCCc3nc(C)c(C)cc32)C=C[C@@H]1OC(C)=O` (stereo partly specified): 1.31; for `CCOC(=O)[C@H](Cc1ccccc1)NC(=O)CCC1CC(OC(=O)NCCc2ccc(F)cc2)CC2(CCCC(COC(=O)NCc3cccc(C(F)(F)F)c3)O2)O1` (stereo partly specified): 1.06. For `O=C1C=C[C@@H](O)[C@@H]2[C@@H]3C(=O)N(Cc4ccc5c(c4)OCO5)C(=O)[C@@H]3CC[C@@H]12`, the composite z-score was 0.719.

Regarding `O=C1CCCC=C1C(O)c1ccc([N+](=O)[O-])cc1` (stereo unspecified), the composite z-score came to 0.288.

Compound `COC(=O)CC=C[C@@H](C)[C@@H](C=NOC(C)CN1CCCCc2nc(C)c(C)cc21)NS(=O)(=O)c1ccc(C)cc1` (stereo partly specified) returned a composite z-score of 0.165.

Turning to `CC(CCC(=O)OC[C@H]1O[C@H](C#Cc2ccccc2)C=C[C@@H]1Oc1ccc(C)cc1)=NOC(C)CN1CCCc2nc(C)c(C)cc21` (stereo partly specified), the composite z-score was 0.727.

`CCN1C(=O)[C@H]2[C@H]3[C@H](O)[C@H](O)CC(=NO[C@H](C)c4cn([C@@H]5COC[C@H]5O)nn4)[C@@H]3CC[C@H]2C1=O` came in with a composite z-score of -0.162. The same measure for `COc1ccc(-c2cnnc(CCCn3ccnc3-c3ccccc3)n2)cc1`: 0.7.
